Data as given in PubChem BioAssay (EPA / NIEHS).
Activity calls are given as the source filed them. The calls were made as follows: active = hit-call score of the fitted dose curve at least 0.9, where 1 is the maximum; inactive = score below 0.9.

Assay: ATG_TCF_b_cat_CIS: Attagene CIS-FACTORIAL HepG2 Assay for human T-Cell-Factor with beta-catenin (TCF/b-cat) (AID 2282965)
Conditions: HepG2 TCF/beta-catenin cis-reporter transcription, actives raise or lower the signal
Summary of the method: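 Using capillary electrophoresis as the read-out, labelled reporter cDNA fragments from transiently transfected HepG2 were sized and quantified. Exposure lasted 24 hours; activity in either direction was referenced to DMSO.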

Compound | outcome | AC50
CCCCCCCCOC(C)=O | inactive | –
CCOC(=O)C(=O)OCC | inactive | –
CCCCCCCCCCCCOCCOS(=O)(=O)O | inactive | –
O=[N+]([O-])c1cc(N(CCO)CCO)ccc1NCCO | inactive | –
Cc1ccncc1 | inactive | –
CCc1cccc(O)c1 | inactive | –
O=S(=O)(O)CCCN1CCOCC1 | inactive | –
C=CC(O)CCCCC (configuration not stated) | – | 27 µM (active)
CCCOC(=O)CC | inactive | –
CCn1cc(C(=O)O)c(=O)c2ccc(C)nc21 | inactive | –
NC(N)=S | inactive | –
CCOc1ccc(NC(C)=O)cc1 | inactive | –
S=c1[nH][nH]c(=S)s1 | inactive | –
C=CC(=O)OCC(CO)(COC(=O)C=C)COC(=O)C=C | – | 5.46 µM (active)
C=C(C)C(N)=O | inactive | –
CCCCOC(=O)C(C)OC(=O)CCC (configuration not stated) | inactive | –
CCOC(=O)CC(C)C | inactive | –

Compound | outcome | AC50
CCCCCCOC(C)=O | inactive | –
COc1ccc2[nH]cc(CCNC(C)=O)c2c1 | inactive | –
CC/C=C\CCOC(=O)C(C)C | inactive | –
CCCCCCCCCCCCCCCCCC(=O)OCCCCCCCCCCCCCC(C)C | inactive | –
CCCCCCCCCC(=O)OCC | inactive | –
CCC(C)(C)c1cc(O)c(C(C)(C)CC)cc1O | – | 27.4 µM (active)
Cc1cccc(C)c1 | inactive | –
CC(=O)c1cccnc1 | inactive | –
C[N+](C)(C)CCO | inactive | –
c1ccc2scnc2c1 | inactive | –
CC1=CC(O)CC(C)(C)C1 (configuration not stated) | inactive | –
COC(=O)c1ccc(C(=O)OC)cc1 | inactive | –
ClCCOCCOCCCl | inactive | –
O=S1(=O)CC=CC1 | inactive | –
CCCCCCCCCCO[C@@H]1O[C@H](CO)[C@@H](O)[C@H](O)[C@H]1O | inactive | –
CCCCCC1CCC(=O)O1 (configuration not stated) | inactive | –
C=C(C)C(=O)OCCOCCOC(=O)C(=C)C | inactive | –

Assay: ATG_TAL_CIS: Attagene CIS-FACTORIAL HepG2 Assay for human TAL Basal Promoter (AID 2282966);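 also: background control endpoint measuring basal TAL promoter reporter mRNA not a specific factor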
Conditions: HepG2 Attagene cis-factorial TAL promoter reporter; actives raise or lower the signal
Summary of the method: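 Transiently transfected HepG2 (cis-regulated reporter units), 24 h treatment, mRNA read by fluorescent CE after RT-PCR; bidirectional fit, DMSO baseline.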

Compound | outcome
CCCCCCCCOC(C)=O | inactive
CCOC(=O)C(=O)OCC | inactive
CCCCCCCCCCCCOCCOS(=O)(=O)O | inactive
O=[N+]([O-])c1cc(N(CCO)CCO)ccc1NCCO | inactive
Cc1ccncc1 | inactive
CCc1cccc(O)c1 | inactive
O=S(=O)(O)CCCN1CCOCC1 | inactive
C=CC(O)CCCCC (configuration not stated) | inactive
CCCOC(=O)CC | inactive
CCn1cc(C(=O)O)c(=O)c2ccc(C)nc21 | inactive
NC(N)=S | inactive
CCOc1ccc(NC(C)=O)cc1 | inactive
S=c1[nH][nH]c(=S)s1 | inactive
C=CC(=O)OCC(CO)(COC(=O)C=C)COC(=O)C=C | inactive
C=C(C)C(N)=O | inactive
CCCCOC(=O)C(C)OC(=O)CCC (configuration not stated) | inactive
CCOC(=O)CC(C)C | inactive

Compound | outcome
CCCCCCOC(C)=O | inactive
COc1ccc2[nH]cc(CCNC(C)=O)c2c1 | inactive
CC/C=C\CCOC(=O)C(C)C | inactive
CCCCCCCCCCCCCCCCCC(=O)OCCCCCCCCCCCCCC(C)C | inactive
CCCCCCCCCC(=O)OCC | inactive
CCC(C)(C)c1cc(O)c(C(C)(C)CC)cc1O | inactive
Cc1cccc(C)c1 | inactive
CC(=O)c1cccnc1 | inactive
C[N+](C)(C)CCO | inactive
c1ccc2scnc2c1 | inactive
CC1=CC(O)CC(C)(C)C1 (configuration not stated) | inactive
COC(=O)c1ccc(C(=O)OC)cc1 | inactive
ClCCOCCOCCCl | inactive
O=S1(=O)CC=CC1 | inactive
CCCCCCCCCCO[C@@H]1O[C@H](CO)[C@@H](O)[C@H](O)[C@H]1O | inactive
CCCCCC1CCC(=O)O1 (configuration not stated) | inactive
C=C(C)C(=O)OCCOCCOC(=O)C(=C)C | inactive

Assay: ATG_TGFb_CIS: Attagene CIS-FACTORIAL HepG2 Assay for human Transforming Growth Factor (TGF) (AID 2282967)
Conditions: HepG2 Attagene CIS TGFb reporter, mRNA transcription; actives raise or lower the signal
Summary of the method: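 Endogenous TGFB1-linked transcription factor activity read as reporter mRNA via RT-PCR and capillary electrophoresis, 24 h after dosing transiently transfected HepG2 cells. Gain or loss of signal fitted relative to DMSO.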

Compound | outcome | AC50
CCCCCCCCOC(C)=O | inactive | –
CCOC(=O)C(=O)OCC | inactive | –
CCCCCCCCCCCCOCCOS(=O)(=O)O | inactive | –
O=[N+]([O-])c1cc(N(CCO)CCO)ccc1NCCO | inactive | –
Cc1ccncc1 | inactive | –
CCc1cccc(O)c1 | inactive | –
O=S(=O)(O)CCCN1CCOCC1 | inactive | –
C=CC(O)CCCCC (configuration not stated) | inactive | –
CCCOC(=O)CC | inactive | –
CCn1cc(C(=O)O)c(=O)c2ccc(C)nc21 | inactive | –
NC(N)=S | inactive | –
CCOc1ccc(NC(C)=O)cc1 | inactive | –
S=c1[nH][nH]c(=S)s1 | inactive | –
C=CC(=O)OCC(CO)(COC(=O)C=C)COC(=O)C=C | – | 54.2 µM (active)
C=C(C)C(N)=O | inactive | –
CCCCOC(=O)C(C)OC(=O)CCC (configuration not stated) | inactive | –
CCOC(=O)CC(C)C | inactive | –

Compound | outcome | AC50
CCCCCCOC(C)=O | inactive | –
COc1ccc2[nH]cc(CCNC(C)=O)c2c1 | inactive | –
CC/C=C\CCOC(=O)C(C)C | inactive | –
CCCCCCCCCCCCCCCCCC(=O)OCCCCCCCCCCCCCC(C)C | inactive | –
CCCCCCCCCC(=O)OCC | inactive | –
CCC(C)(C)c1cc(O)c(C(C)(C)CC)cc1O | – | 146 µM (active)
Cc1cccc(C)c1 | inactive | –
CC(=O)c1cccnc1 | inactive | –
C[N+](C)(C)CCO | inactive | –
c1ccc2scnc2c1 | inactive | –
CC1=CC(O)CC(C)(C)C1 (configuration not stated) | inactive | –
COC(=O)c1ccc(C(=O)OC)cc1 | inactive | –
ClCCOCCOCCCl | inactive | –
O=S1(=O)CC=CC1 | inactive | –
CCCCCCCCCCO[C@@H]1O[C@H](CO)[C@@H](O)[C@H](O)[C@H]1O | inactive | –
CCCCCC1CCC(=O)O1 (configuration not stated) | inactive | –
C=C(C)C(=O)OCCOCCOC(=O)C(=C)C | inactive | –
